# Results: PubChem BioAssay (NCI)
# This is part of a sample that, as a whole, favours compounds with a hit. Of some 83,000 tested, about 20% had one in any assay.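 48-hour exposure, single concentration, 96-well plates; percent growth endpoint where 0 means no net growth. Active: below 10.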 A number with no mark means an inactive call. The source made the active and inactive calls.
# Columns and labels:
# Assay in all cases: NCI-60 one-dose screen, 48 h (100 = growth as untreated, 0 = no growth, -100 = all killed)
# Details in all cases: 10 µM unless noted
# HCT-15 colon = system: HCT-15 colon
# HT29 colon = system: HT29 colon
# SNB-75 CNS = system: SNB-75 CNS
# SNB-19 CNS = system: SNB-19 CNS
# U251 CNS = system: U251 CNS
# PC-3 prostate = system: PC-3 prostate
# SK-MEL-5 melanoma = system: SK-MEL-5 melanoma
# UACC-62 melanoma = system: UACC-62 melanoma
# LOX IMVI melanoma = system: LOX IMVI melanoma
# SK-MEL-28 melanoma = system: SK-MEL-28 melanoma
# SK-MEL-2 melanoma = system: SK-MEL-2 melanoma
# EKVX NSCLC = system: EKVX NSCLC
# SN12C renal = system: SN12C renal
# UO-31 renal = system: UO-31 renal
# TK-10 renal = system: TK-10 renal
# ACHN renal = system: ACHN renal
# CAKI-1 renal = system: CAKI-1 renal
# A498 renal = system: A498 renal
# MOLT-4 leukemia = system: MOLT-4 leukemia
# CCRF-CEM leukemia = system: CCRF-CEM leukemia
Structure (SMILES),growth (HCT-15 colon),growth (HT29 colon),growth (SNB-75 CNS),growth (SNB-19 CNS),growth (U251 CNS),growth (PC-3 prostate),growth (SK-MEL-5 melanoma),growth (UACC-62 melanoma),growth (LOX IMVI melanoma),growth (SK-MEL-28 melanoma),growth (SK-MEL-2 melanoma),growth (EKVX NSCLC),growth (SN12C renal),growth (UO-31 renal),growth (TK-10 renal),growth (ACHN renal),growth (CAKI-1 renal),growth (A498 renal) [%],growth (MOLT-4 leukemia),growth (CCRF-CEM leukemia)
COc1ccc2cc(-c3nc4ccc(C)cn4c3NCc3ccco3)c(=O)[nH]c2c1,75.8%,79.9%,56%,34.6%,75.1%,46.1%,56.9%,46%,75.8%,81.8%,105%,55.9%,76.1%,47.8%,71%,45.4%,50.8%,43.8,52.7%,
C#Cc1cccc(Nc2ncnc3cc(NC(=O)CCl)ccc23)c1,-67.7% (active),-65.5% (active),-97.2% (active),-70.8% (active),-88.1% (active),-64.9% (active),-93.9% (active),-68.6% (active),-62.7% (active),-45.1% (active),-61.5% (active),-45.5% (active),-78.1% (active),-91.5% (active),-91.5% (active),-95.9% (active),-82.4% (active),20.5,-16.4% (active),
COC(=O)c1nc(-c2ccccc2)oc1S(=O)(=O)N1CCCC(C)C1 (configuration not stated),37.2%,56.3%,105%,91.5%,90.8%,71.6%,85.2%,84.7%,61.6%,84.9%,96.7%,100%,84.4%,65.7%,50.6%,66.7%,92.6%,92.9,6.09% (active),
CC1(/C=C/c2ccc(-c3ccccc3)cc2)CCn2cnc3ncnc(c32)N1O (configuration not stated),21.5%,30%,36.3%,26.7%,24.7%,42.4%,-6.47% (active),0.915% (active),9.21% (active),29.7%,38.8%,17.6%,20.2%,-5.45% (active),34.1%,6.19% (active),4.49% (active),19,14.2%,
COc1cc(Cc2cc(-c3ccccc3)nn(Cc3ccccc3)c2=O)cc(OC)c1OC,29.1%,32.2%,61%,51.7%,32.9%,22.7%,40.2%,37.7%,43.7%,56.2%,38.4%,14.7%,40.9%,21.6%,45.2%,27.9%,44.4%,,5.01% (active),34.8%
C=C1C(=O)O[C@H]2[C@H]1CC/C(CNC(=O)Cc1c[nH]c3ccccc13)=C\CC[C@@]1(C)O[C@@H]21,15.6%,1.86% (active),73.9%,57.5%,43.9%,49.9%,42.1%,-23.5% (active),-75.3% (active),-29.9% (active),33.5%,79.3%,13.9%,34.9%,-35.9% (active),3.84% (active),14.7%,,,-35.9% (active)
Cc1ccc(-c2nc(SCC(=O)N3CCN(c4cc5c(cc4F)c(=O)c(C(=O)O)cn5C4CC4)CC3)nc(Cl)c2C#N)cc1,99.8%,103%,103%,94.7%,106%,99.5%,101%,94.7%,97.2%,106%,97.8%,96.1%,96.3%,82.1%,104%,106%,94.7%,103,105%,
O=[N+]([O-])c1ccccc1Sc1ccccc1[N+](=O)[O-],99.1%,92%,80.8%,106%,90.6%,87.5%,97.3%,100%,91.8%,109%,97.2%,91.2%,99.3%,75.5%,85.2%,102%,-54.5% (active),81.2,94.8%,
CCOc1ncc([N+](=O)[O-])c(OCC)n1,104%,121%,97%,104%,109%,88.1%,99.9%,95.9%,101%,105%,103%,122%,91.8%,106%,115%,106%,116%,,90.9%,101%
O=C1CCCC1[n+]1ccccc1 (configuration not stated),97.1%,61.4%,86.3%,103%,84.4%,81.7%,104%,96.5%,99%,84.3%,85.3%,92.6%,104%,90%,79.4%,105%,92.4%,126,113%,
CCNC(=O)N1CCc2c(Br)c3c(c(OC)c2C1Cc1ccc(OC)cc1)OCO3 (configuration not stated),24.6%,14.4%,-7.7% (active),49.7%,32.3%,27.9%,28.9%,20.7%,32.6%,55.9%,15.4%,54.4%,49.9%,40.2%,65.6%,33.6%,18.6%,,,31.5%
CN(C)c1ccc(/C=N\NC(=O)c2ccc3nc(-c4ccc(Cl)cc4)[nH]c3c2)cc1,66.8%,4.33% (active),97.2%,60.4%,1.62% (active),46.8%,89%,88.2%,34%,71.9%,83.3%,73.2%,41.2%,75.4%,94.4%,35.7%,84.9%,,23.6%,21.4%
Cc1c2ccccc2nc2cc3c(cc12)[C@H]1CC[C@]2(C)C(=O)CC[C@H]2[C@@H]1CC3,90.3%,99.9%,66.4%,84.9%,92%,80.6%,88.8%,88.1%,97.8%,111%,103%,91.5%,95.4%,74%,111%,95%,73.7%,104,80.8%,
Oc1c(I)cc(I)cc1CN(Cc1ccccn1)Cc1ccccn1,21.3%,25.5%,30%,22.3%,7% (active),28%,-33.5% (active),3.88% (active),7.25% (active),28.5%,21.6%,13%,27.3%,-19.2% (active),8.19% (active),10.4%,0.0911% (active),22.3,5.38% (active),
O=S(O)c1cc(Cl)cc(Cl)c1OCc1ccccc1,112%,104%,98.7%,102%,93.7%,84.5%,96.3%,107%,108%,105%,105%,99.1%,98.4%,90.3%,101%,110%,99%,80,101%,
C1CCC(N2CN3c4nonc4N4CN(C5CCCCC5)CN5c6nonc6N(C2)C3C45)CC1 (configuration not stated),84.5%,105%,88.7%,102%,93.3%,87.9%,93.5%,88.7%,98.9%,101%,102%,82.4%,92.4%,71.9%,102%,103%,84.9%,,91.8%,51%
